Source: PubChem BioAssay
RGS7-Gao reg: human RGS7-Galphao interaction regulation; Multiplexed bead flow cytometry, RGS7-Galphao binding; actives lie on both sides; binding response (% of control), % at 10 µM; 0.35% of 220,000 active; AID 1439; in the data active = binding response below about 49% or above about 150%; inconclusive = no clear call, values can overlap the other calls; inactive = in between;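 also: fluorescent Galphao held in activated GDP-AlF4 state binding bead-coupled RGS7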
Avidin fluor: avidin bead compound fluorescence profile; Avidin beads, compound fluorescence 488/530 nm, flow cytometry; stronger effect = higher value; fluorescence (KMESF) at 10 µM; 0.38% of 220,000 active; AID 1775; in the data active = fluorescence above about 47
RGS8-Gao: regulators of human RGS8-Galphao interaction; response (percent of control binding), % at 10 µM; P09471; multiplexed bead flow cytometry, RGS8-Galphao binding; actives lie on both sides; AID 1423; 0.34% of 220,000 active; in the data active = response below about 60% or above about 140%; inactive = in between;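 also: Galphao activated as the GDP aluminium fluoride complex binding bead-coupled RGS8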
RGS16-Gao: modulates binding between human RGS16 and Galphao | O15492+P09471 | bead-based flow cytometry RGS16-Galphao binding, fluorescence; actives lie on both sides | binding response (% of control), % at 10 µM | 0.38% of 220,000 active | AID 1441; call rule not given here;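 also: Galphao activated by GDP with aluminum fluoride before binding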
GSH bead fluor: GSH bead compound fluorescence profile; GSH beads flow cytometry, compound fluorescence 488/530 nm; stronger effect = higher value; fluorescence (KMESF) at 10 µM; 0.25% of 190,000 active; in the data active = fluorescence above about 89;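 also: glutathione beads carrying GST-tagged Bcl family fusion proteins plus one bare bead set; values are compound well signal with DMSO vehicle wells as background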
RGS4-Gao reg: human RGS4-Galphao interaction regulation; P09471; Multiplexed bead flow cytometry, RGS4-Galphao binding; actives lie on both sides; binding response (% of control), % at 10 µM; 0.33% of 220,000 active; in the data active = binding response below about 49% or above about 150%; inactive = in between;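 also: fluorescent Galphao activated with aluminum fluoride binding bead-coupled RGS4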
The depositor's hits bear a star; ? = inconclusive; . = not tested or not shown; [ ] = dose if it differs, or a comment. Rows were chosen to be rich in hits. Some 1.2% of all compounds tested hit in one or more screens of this group.

SMILES | RGS7-Gao reg | Avidin fluor | RGS8-Gao | RGS16-Gao | GSH bead fluor | RGS4-Gao reg
Cc1[nH]cnc1CSCCN | 90 | 6 | 91 | 93 | 6 | 89
O=C(CSc1nnc(CNC(=O)c2ccco2)o1)Nc1ccccc1 | 120 | 59* | 105 | 112 | 12 | 105
O=C(NCC1CCCO1)c1cccnc1Nc1ccccc1F (configuration not stated) | 112 | 52* | 105 | 100 | 15 | 107
CCCn1nc2cc(C(=O)NCCCCc3ccccc3)ccc2c1OCC | 106 | 52* | 101 | 108 | 13 | 105
Fc1ccc(-n2cc(CNCCc3cccnc3)c(-c3ccccc3Cl)n2)cc1 | ? | 9 | 103 | 102 | 11 | 104
CCc1ccc(N2CC(C(=O)Nc3ccc(C)c(S(=O)(=O)N4CCOCC4)c3)CC2=O)cc1 (configuration not stated) | 152*[activator] | 5 | 145*[activator] | 168 | 34 | 181*[activator]
CCCc1nnc(NC(=O)c2ccncc2)s1 | 92 | 3 | 91 | -1 | 239* | 83
CCN(Cc1ccccc1)C(c1ccncc1)c1nnnn1C(C)(C)C (configuration not stated) | 105 | 49* | 100 | 103 | 27 | 102
N#CCCN(C(=O)COc1ccc(C#N)cc1)c1ccc(F)cc1 | ? | 11 | 98 | 103 | 14 | 101
Cc1ccc(NC(=O)CSc2nnc(CN3CCOCC3)n2C)cc1C | 95 | 6 | 102 | 101 | 21 | 93
CN(C)S(=O)(=O)c1cccc(NC(=O)COC(=O)COc2ccc(Br)cc2)c1 | ? | 20 | 99 | 98 | . | 93
Cc1cc(C)c2c(=O)n(CC(=O)NC3CCCC3)sc2n1 | ? | 3 | 81 | 41 | . | 93
CCCCn1c(SCC(=O)c2cc(OC)ccc2OC)nc2cc(S(N)(=O)=O)ccc21 | 109 | 7 | 100 | 106 | 260* | 105
O=C(/C=C/c1ccc(S(=O)(=O)N2CCOCC2)cc1)OCC(=O)c1ccc([N+](=O)[O-])cc1 | ? | 9 | 99 | 94 | . | 97
CN(C(=O)COC(=O)/C=C/c1ccc(S(=O)(=O)N2CCc3ccccc32)cc1)C1CCS(=O)(=O)C1 (configuration not stated) | 103 | 10 | 101 | 100 | 15 | 102
OC(CNCc1ccco1)COc1ccccc1 (configuration not stated) | 99 | 6 | 99 | 95 | 45 | 97
CCCC(=O)Nc1ccc2nc(SCC(=O)Nc3nccs3)sc2c1 | 15* | 0 | 12* | 15* | 28 | 21*
Cc1nc(SCC(=O)O)c(C#N)c(C)c1CC(=O)c1ccccc1 | 99 | 16 | 97 | 90 | 8 | 96
O=C(COC(=O)c1cccc(S(=O)(=O)N2CCc3ccccc3C2)c1)NCc1ccco1 | 89 | 5 | 93 | 57 | 256* | 83
O=C1COc2ccc(C(=O)COC(=O)Cn3cnc4ccccc43)cc2N1 | 107 | 7 | 104 | 107 | 272* | 104
Cc1ccc(C)c(OCC(=O)N/N=C/c2c(C)nn(-c3ccccc3)c2Cl)c1 | 109 | 56* | 100 | 105 | 14 | 105
O=C(NCc1ccc(Cl)cc1)C(=O)NCC1OCCN1C(=O)c1ccc(Cl)cc1 (configuration not stated) | 102 | 6 | 98 | 102 | 20 | 98
Oc1ccc(C=Nc2ccc3ncccc3c2)c(O)c1 | 117 | 69* | 100 | 105 | 17 | 106
Nc1c(S(=O)(=O)c2cccs2)c2nc3ccccc3nc2n1/N=C/c1cccc(O)c1 | 111 | 57* | 104 | 113 | 5 | 114
O=C(OC1C2CCC1C1CN(CCc3ccccc3)CC12)c1ccccc1 (configuration not stated) | 101 | 7 | 103 | 103 | 11 | 104
COc1ccccc1Nc1nc(N)nc(CN2CCC(C)CC2)n1 | 98 | 6 | 97 | 96 | 17 | 97
CSc1nc2ccc(NS(=O)(=O)c3ccc4c(c3)OCCO4)cc2s1 | 103 | 4 | 92 | 65 | 262* | 103
CCOc1ccc(C(=O)NC(=S)Nc2ccccc2N2CCOCC2)cc1Br | 96 | 13 | 105 | 129 | 11 | 101
CC1CC(C)(C)OC(C[N+]2(C)CCCCC2)O1 (configuration not stated) | ? | 8 | 97 | 99 | . | 96
CCOC(=O)/C(C#N)=N/Nc1ccccc1C#N | ? | 47* | 98 | 105 | . | 114
